Laboratory results published in PubChem BioAssay (EPA / NIEHS).
Results filed as inconclusive are left out. Active and inactive are the calls of the source. The calls were made as follows, unless noted: active = hit-call score of the fitted dose curve at least 0.9, where 1 is the maximum; inactive = score below 0.9.

Assays:
[1] = read-out: Transforming Growth Factor (TGFA), TGFA (gene 7039); experiment: LTEA_HepaRG_TGFA: Life Technologies and Expression Analysis (LTEA) Assay for Transforming Growth Factor (TGFA) using HepaRG (AID 2283532); settings: mRNA level, 48 h; actives raise or lower the signal
Summary of the method: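 TGFA transcript quantified by qRT-PCR (Fluidigm arrays) against three housekeeping genes, after 48 hours chemical treatment of HepaRG cells. Top concentration 100 uM with half-log dilutions, 8 points, duplicates, 0.5% DMSO.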

[2] = read-out: Transforming Growth Factor (TGFB1), TGFB1 (gene 7040); experiment: LTEA_HepaRG_TGFB1: Life Technologies and Expression Analysis (LTEA) Assay for Transforming Growth Factor (TGFB1) Transporter using HepaRG (AID 2283533); settings: mRNA level, 48 h; actives raise or lower the signal
Summary of the method: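 HepaRG, 48 h post-plating, switched to serum-free induction medium; chemicals 100 uM top, half-log, 8 pts, 0.5% DMSO, dup; 48 h exposure; RNA → Fluidigm TaqMan qRT-PCR; norm ACTB/GAPDH/POLR2A; bidirectional fit vs DMSO.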

TIMP1, TIMP1 (gene 7076) = experiment: LTEA_HepaRG_TIMP1: Life Technologies and Expression Analysis (LTEA) Assay for TIMP1 using HepaRG (AID 2283534); settings: mRNA level, 48 h; actives raise or lower the signal
Summary of the method: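 Readout is TIMP1 mRNA level measured by qRT-PCR and normalized to three housekeeping genes. Human HepaRG cells were treated for 48 h in duplicate at eight concentrations up to 100 uM (0.5% DMSO); gain or loss fitted against DMSO.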

[3] = read-out: Tumor necrosis factor receptor 1 (TNFRSF1A), TNFRSF1A (gene 7132); experiment: LTEA_HepaRG_TNFRSF1A: Life Technologies and Expression Analysis (LTEA) Assay for Tumor necrosis factor receptor 1 (TNFRSF1A) using HepaRG (AID 2283535); settings: mRNA level, 48 h; actives raise or lower the signal
Summary of the method: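 Read-out is TNFRSF1A transcript level by TaqMan qRT-PCR, normalized to three housekeeping genes, scored as gain or loss of signal versus 0.5% DMSO. Human HepaRG cells received test chemicals for 48 h at up to 100 uM (half-log series).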

[4] = read-out: Thyroid Hormone Responsive (THRSP), THRSP (gene 7069); experiment: LTEA_HepaRG_THRSP: Life Technologies and Expression Analysis (LTEA) Assay for Thyroid Hormone Responsive (THRSP) using HepaRG (AID 2283536); settings: mRNA level, 48 h; actives raise or lower the signal
Summary of the method: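 THRSP transcript quantified by Fluidigm qRT-PCR against three housekeeping genes after 48 h chemical exposure of HepaRG cells in serum-free induction medium; eight-point half-log series, top 100 uM, 0.5% DMSO vehicle, duplicate wells.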

[5] = read-out: Cellular tumor antigen p53 (Homo sapiens) (UniProt P04637); experiment: LTEA_HepaRG_TP53: Life Technologies and Expression Analysis (LTEA) Assay for Tumor Protein P53 (TP53) using HepaRG (AID 2283537); settings: mRNA level, 48 h; actives raise or lower the signal
Summary of the method: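 Differentiated HepaRG cells in serum-free induction medium exposed 48 h in duplicate to 8 half-log concentrations, top 100 uM, 0.5% DMSO. TP53 mRNA by TaqMan qRT-PCR (Fluidigm), normalized to ACTB, GAPDH, POLR2A; fitted bidirectionally versus DMSO.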

[6] = read-out: UDP glucuronosyltransferase (UGT1A1), UGT1A1 (gene 54658); experiment: LTEA_HepaRG_UGT1A1: Life Technologies and Expression Analysis (LTEA) Assay for UDP glucuronosyltransferase (UGT1A1) using HepaRG (AID 2283538); settings: mRNA level, 48 h; actives raise or lower the signal
Summary of the method: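 UGT1A1 transcript level, measured by qRT-PCR with three housekeeping genes for normalization, after 48 h treatment of human HepaRG cells (0.5% DMSO, duplicates, up to 100 uM, half-log steps, 8 points). Curves fit both directions against DMSO baseline.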

[7] = read-out: UDP glucuronosyltransferase (UGT1A6), UGT1A6 (gene 54578); experiment: LTEA_HepaRG_UGT1A6: Life Technologies and Expression Analysis (LTEA) Assay for UDP glucuronosyltransferase (UGT1A6) using HepaRG (AID 2283539); settings: mRNA level, 48 h; actives raise or lower the signal
Summary of the method: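 HepaRG, 48 h post-plating switch to serum-free induction medium; chemical 48 h, 100 uM top, half-log x8, duplicate, 0.5% DMSO. Phenobarbital 1mM induction control. UGT1A6 mRNA by TaqMan qRT-PCR; gain/loss fit vs DMSO.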

[8] = read-out: X-box binding protein 1 (XBP1), XBP1 (gene 7494); experiment: LTEA_HepaRG_XBP1: Life Technologies and Expression Analysis (LTEA) Assay for X-box binding protein 1 (XBP1) using HepaRG (AID 2283540); settings: mRNA level, 48 h; actives raise or lower the signal
Summary of the method: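 Transcript levels of XBP1, measured by qRT-PCR and normalised to three housekeeping genes, were fitted bidirectionally relative to 0.5% DMSO controls. Human HepaRG cells received eight-point half-log dilutions from 100 uM for 48 h.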

[9] = LTEA_HepaRG_LDH_cytotoxicity: Cytotoxicity Assessment in the Life Technologies and Expression Analysis (LTEA) Assay (AID 2283563; active = hit-call score of the fitted dose curve at least 0.9, where 1 is the maximum;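 as to AC50: LDH activity released into spent culture medium as a marker of cell death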)
Summary of the method: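 Cells were thawed and plated for 48 h. Medium was then replaced with serum-free induction medium. Chemicals (8 half-log points, maximum 100 uM, 0.5% DMSO) were added in duplicate for 48 h, after which spent medium was assayed for LDH.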

[10] = TOX21_p53_BLA_p2_viability: Viability Assessment in the Tox21 HCT-116 p53 Agonism Beta-lactamase Assay, Phase 2 (AID 2283591; active = hit-call score of the fitted dose curve at least 0.9, where 1 is the maximum;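 also: compound exposure lasted 16 h at 37 °C; actives lower the ATP signal meaning cytotoxicity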)
Summary of the method: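 Cytotoxicity readout: CellTiter-Glo ATP luminescence, 30 min at room temperature, after the beta-lactamase read. Cells were HCT116 exposed 16 h at 37C to compounds pin-transferred at 217-fold dilution from DMSO stocks.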

[11] = target: Cellular tumor antigen p53 (Homo sapiens) (UniProt P04637); experiment: TOX21_p53_BLA_p2_ratio: Tox21 HCT-116 p53 Agonism Beta-lactamase Assay, Ratio, Phase 2 (AID 2283592; active = hit-call score of the fitted dose curve at least 0.9, where 1 is the maximum)
Summary of the method: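 Plated HCT116 p53-bla cells (4000/well) received compound after 5 h, then 16 h at 37C/5% CO2. CCF4-AM added, 2 h RT. Ratio of 460 to 530 nm emission taken as the p53 reporter signal.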

[12] = target: Cellular tumor antigen p53 (Homo sapiens) (UniProt P04637); experiment: TOX21_p53_BLA_p3_ratio: Tox21 HCT-116 p53 Agonism Beta-lactamase Assay, Ratio, Phase 3 (AID 2283596; active = hit-call score of the fitted dose curve at least 0.9, where 1 is the maximum)
Summary of the method: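 Cells were seeded at 4000/well, rested 5 h at 37C, then dosed with DMSO compound solutions (217-fold dilution) for 16 h. CCF4-AM substrate was loaded for 2 h at room temperature, and the 460/530 nm emission ratio was fitted for gain of signal versus DMSO.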

[13] = TOX21_p53_BLA_p4_viability: Viability Assessment in the Tox21 HCT-116 p53 Agonism Beta-lactamase Assay, Phase 4 (AID 2283597; active = hit-call score of the fitted dose curve at least 0.9, where 1 is the maximum;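 also: hits lower the luminescence signal meaning cytotoxicity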)
Summary of the method: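 Readout: ATP luminescence (CellTiter-Glo), measured 30 min after reagent addition at RT. The reagent followed a 2 h CCF4-AM incubation, and the cells had been exposed to compound for 16 h at 37C.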

[14] = target: Cellular tumor antigen p53 (Homo sapiens) (UniProt P04637); experiment: TOX21_p53_BLA_p5_ratio: Tox21 HCT-116 p53 Agonism Beta-lactamase Assay, Ratio, Phase 5 (AID 2283599; active = hit-call score of the fitted dose curve at least 0.9, where 1 is the maximum)
Summary of the method: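 Beta-lactamase reporter ratio (blue 460 nm over green 530 nm, 405 nm excitation) after 2 h CCF4-AM loading, in HCT-116 cells exposed 16 h at 37 C to compounds pinned at 217-fold dilution. Increases relative to DMSO baseline scored.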

[15] = TOX21_p53_BLA_p5_viability: Viability Assessment in the Tox21 HCT-116 p53 Agonism Beta-lactamase Assay, Phase 5 (AID 2283600; active = hit-call score of the fitted dose curve at least 0.9, where 1 is the maximum)
Summary of the method: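 Workflow: seed 4000 cells per well, wait 5 h, add compounds (DMSO, 217-fold dilution), incubate 16 h, load CCF4-AM 2 h, add CellTiter-Glo, read luminescence after 30 min.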

[16] = target: Cellular tumor antigen p53 (Homo sapiens) (UniProt P04637); experiment: TOX21_p53_BLA_p4_ratio: Tox21 HCT-116 p53 Agonism Beta-lactamase Assay, Ratio, Phase 4 (AID 2283601; active = hit-call score of the fitted dose curve at least 0.9, where 1 is the maximum)
Summary of the method: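 Signal is the blue/green (460nm/530nm) ratio of cleaved versus uncleaved CCF4-AM substrate, read after 2 h substrate loading. Cells were HCT116 carrying the p53-responsive beta-lactamase reporter, dosed 16 h at 37C, 5% CO2; CellTiter-Glo measured in parallel.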

[17] = Tanguay_ZF_120hpf_MORT_legacy: (Legacy) Oregon State University Tanguay Lab 120 Hour Post-fertilization zebrafish Assay for Mortality (AID 2283633; active = hit-call score of the fitted dose curve at least 0.9, where 1 is the maximum;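 as to AC50: fitted as increase in binary mortality versus DMSO negative control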)
Summary of the method: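 5D WT zebrafish, chorion removed 4 hpf; 1 embryo/well from 6 hpf; static exposure to 120 hpf, 28C, dark, sealed. Final DMSO 0.64%. Readout: binary mortality, brightfield, 24 + 120 hpf; DMSO as negative control.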

[18] = TOX21_p53_BLA_p3_viability: Viability Assessment in the Tox21 HCT-116 p53 Agonism Beta-lactamase Assay, Phase 3 (AID 2283593; active = hit-call score of the fitted dose curve at least 0.9, where 1 is the maximum;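 also: cells exposed to compound for 16 h before reading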)
Summary of the method: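 Cellular ATP was quantified by CellTiter-Glo luminescence, read after 30 min at room temperature. Beforehand, HCT116 cells (4000/well) received compound 5 h post-seeding, 217-fold diluted from DMSO, then incubated 16 h at 37C.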

Measured: AC50

Sequence of Cellular tumor antigen p53 (Homo sapiens) (P04637 whole entry, looked up): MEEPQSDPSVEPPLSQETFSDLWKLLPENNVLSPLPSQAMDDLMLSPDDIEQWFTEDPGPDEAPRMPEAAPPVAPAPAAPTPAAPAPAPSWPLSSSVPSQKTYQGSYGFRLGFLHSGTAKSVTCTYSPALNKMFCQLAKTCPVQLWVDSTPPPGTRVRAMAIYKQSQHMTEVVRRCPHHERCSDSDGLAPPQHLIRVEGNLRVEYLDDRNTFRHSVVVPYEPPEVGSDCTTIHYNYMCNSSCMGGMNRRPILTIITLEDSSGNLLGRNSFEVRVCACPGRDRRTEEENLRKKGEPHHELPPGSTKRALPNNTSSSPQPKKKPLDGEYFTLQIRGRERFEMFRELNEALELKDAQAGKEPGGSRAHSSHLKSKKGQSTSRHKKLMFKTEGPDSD

CN(C)C(=O)C1(N2CCCCC2)CCN(CC[C@@]2(c3ccc(Cl)c(Cl)c3)CN(C(=O)c3ccccc3)CCO2)CC1
active: [2] 47.2 µM | TIMP1, TIMP1 (gene 7076) 17.4 µM | [3] 27.5 µM | [4] 24.2 µM | [5] 47.2 µM | [6] 27.6 µM | [7] 25.7 µM | [9] 20 µM | [10] 37.8 µM | [11] 70.9 µM | [12] 82.3 µM | [13] 34 µM | [14] 82 µM | [15] 74.6 µM | [16] 48.5 µM | [17] 16.4 µM
inactive: [1] | [8]

CC1=CC(=O)/C(=C(/C)O)C(=O)O1
not listed: [10] | [11] | [13] | [16]
inactive: all other assays above
